Laboratory results published in PMC5540273 (PLoS ONE, 2017).

system: MET; settings: concentration: 1 μM,replicates: in singlicate; n = 1
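Note: KINOMEscan kinase panel screen.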

| Structure (SMILES) | %Inh |
| --- | --- |
| CC(C)N1C(=O)Cc2cc(Nc3ncc(C(F)(F)F)c(NCc4cccc(S(C)(=O)=O)c4)n3)ccc21 | 81% |
| NC(=O)c1cc(-c2ccccc2)cc2c(C3CCNCC3)c[nH]c12 [GSK301362] | 9% |
| Cc1ccc2c(-c3ccncc3)c(-c3ccc(F)cc3)nn2c1.Cl [GW461484] | 0% |
| COc1ccc(C[C@@H](CN)NC(=O)c2cc(Br)c(-c3ccnc4[nH]ccc34)s2)cc1.Cl.Cl [GSK1389063] | 33% |
| Cl.Cl.Nc1nc(-c2ccc3c(N)n[nH]c3c2)cc(N2CCCC(NC(=O)c3ccccc3)C2)n1 (stereo not drawn) [GSK2286775] | 0% |
| CCN(CC)CCOc1ccc(Nc2ncc3cc(-c4c(Cl)cccc4Cl)c(=O)n(C)c3n2)cc1 [SB-601273] | 78% |
| CCN(CC)CCCCNc1ncc2cc(-c3c(Cl)cccc3Cl)c(NC(=O)NC(C)(C)C)nc2n1 | 60% |
| Cc1ccc(-n2nc(C(C)(C)C)cc2NC(=O)Nc2ccc(OCCN3CCOCC3)c3ccccc23)cc1 [GW839464] | 9% |
| C[C@@H]1CCN(C(=O)CC#N)C[C@@H]1N(C)c1ncnc2[nH]ccc12 | 0% |
| C[C@H]1Oc2cc(cnc2N)-c2c(nn(C)c2C#N)CN(C)C(=O)c2ccc(F)cc21 | 10% |
| Cc1occc1-c1nc(N)c(OC[C@@H](N)Cc2c[nH]c3ccccc23)cc1-c1cc2c(C)n[nH]c2cn1 [GSK1660450] | 0% |
| Cl.Cl.NC[C@H](Cc1ccc(C(F)(F)F)cc1)NC(=O)c1cc(Br)c(-c2ccnc3[nH]ccc23)s1 [GSK1487252] | 2% |

system: T1, MINK; settings: concentration: 1 μM,replicates: in singlicate; n = 1
T1 construct: gene MINK1

| Structure (SMILES) | %Inh |
| --- | --- |
| Cl.Oc1cc(-c2nc(-c3ccccc3)[nH]c2-c2ccncc2)ccc1Cl [SB-386023] | 5% |
| Cc1cc(C(=O)Nc2ccc(Oc3ccc4nc(NC(=O)C5CC5)cn4n3)cc2)nn1-c1ccccc1 | 0% |
| O=C(NCCNc1ccnc(NCc2ccc(F)cc2)n1)c1cc2ccccc2s1 [GSK1379944] | 0% |
| C[C@@H](Oc1cc(-c2cnn(C3CCNCC3)c2)cnc1N)c1c(Cl)ccc(F)c1Cl | 47% |
| CNC(=O)c1ccccc1Sc1ccc2c(/C=C/c3ccccn3)n[nH]c2c1 | 57% |
| C=CC(=O)Nc1cc2c(Nc3ccc(F)c(Cl)c3)ncnc2cc1OCCCN1CCOCC1 [GW781483] | 26% |
| CC(C)Nc1cc(-c2ccc3c(N)n[nH]c3c2)nc(N)n1 [GSK2221681] | 9% |
| Nc1nc(Nc2ccccc2)cc(-c2ccc3c(N)n[nH]c3c2)n1 [GSK2225749] | 47% |
| CN(C)CC(O)COc1ccc(Nc2nccc(-c3cnn4nc(N5CCOCC5)ccc34)n2)cc1 (stereo not drawn) [GW767488] | 55% |
| Cc1cc2cn[nH]c2cc1-c1cccc2c(N)c(C(N)=O)nnc12 | 55% |
| O=C(NCCCN1CCOC1=O)c1cnc(NCc2cc(Cl)ccc2Cl)nc1NC1CCCC1 | 10% |
| CCn1c(-c2nonc2N)nc2c(C#CC(C)(C)O)nc(OCCN)cc21.Cl.Cl [GSK902056] | 0% |
| Cc1n[nH]c2ccc(-c3cc(OC[C@@H](N)Cc4ccccc4)cnc3-c3ccoc3)cc12.O=C(O)C(F)(F)F.O=C(O)C(F)(F)F [GSK507358] | 96.7% |
| CN(C)CCOc1ccc(-c2cc(-c3c[nH]nc3-c3ccccn3)ccn2)cc1 [GW835314] | 89% |
| Cl.Cl.NC[C@H](CC1CCCCC1)NC(=O)c1cc(Br)c(-c2ccnc3[nH]ccc23)s1 [GSK1581427] | 24% |
| CC(C)N1C(=O)Cc2cc(Nc3ncc(C(F)(F)F)c(NCc4cccc(S(C)(=O)=O)c4)n3)ccc21 | 44% |
| NC(=O)c1cc(-c2ccccc2)cc2c(C3CCNCC3)c[nH]c12 [GSK301362] | 56% |
| Cc1ccc2c(-c3ccncc3)c(-c3ccc(F)cc3)nn2c1.Cl [GW461484] | 72% |
| COc1ccc(C[C@@H](CN)NC(=O)c2cc(Br)c(-c3ccnc4[nH]ccc34)s2)cc1.Cl.Cl [GSK1389063] | 78% |
| Cl.Cl.Nc1nc(-c2ccc3c(N)n[nH]c3c2)cc(N2CCCC(NC(=O)c3ccccc3)C2)n1 (stereo not drawn) [GSK2286775] | 17% |
| CCN(CC)CCOc1ccc(Nc2ncc3cc(-c4c(Cl)cccc4Cl)c(=O)n(C)c3n2)cc1 [SB-601273] | 96.2% |
| CCN(CC)CCCCNc1ncc2cc(-c3c(Cl)cccc3Cl)c(NC(=O)NC(C)(C)C)nc2n1 | 45% |
| Cc1ccc(-n2nc(C(C)(C)C)cc2NC(=O)Nc2ccc(OCCN3CCOCC3)c3ccccc23)cc1 [GW839464] | 84% |
| C[C@@H]1CCN(C(=O)CC#N)C[C@@H]1N(C)c1ncnc2[nH]ccc12 | 0% |
| C[C@H]1Oc2cc(cnc2N)-c2c(nn(C)c2C#N)CN(C)C(=O)c2ccc(F)cc21 | 0% |
| Cc1occc1-c1nc(N)c(OC[C@@H](N)Cc2c[nH]c3ccccc23)cc1-c1cc2c(C)n[nH]c2cn1 [GSK1660450] | 97.5% |
| Cl.Cl.NC[C@H](Cc1ccc(C(F)(F)F)cc1)NC(=O)c1cc(Br)c(-c2ccnc3[nH]ccc23)s1 [GSK1487252] | 27% |
